Bioassay records as filed in PubChem BioAssay.
Shown is part of a subset that was picked to be rich in hits.
TTR transcr act = TTR transcription activation, primary screen. AID 1117267. activation, % at 16.7 µM. SH-SY5Y TTR promoter Gaussia luciferase, luminescence; 100% = recombinant luciferase protein wells. hit rate 1.3% among 92,000;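 active = activation above the mean of all tested compounds plus 3 SD, cut at about 9.5% in these data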;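 also: cells exposed to compounds for one day before reading; 0% = median of all test compound wells on the plate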
HuH7 TTR inh = counter-screen for TTR activators: TTR transcription inhibitors in HuH7 cells; shares compounds with TTR transcr act; HuH7 TTR promoter-Gaussia luciferase reporter, luminescence; inhibition, % at 16.7 µM; hit rate 4% among 1,100; AID 1117279;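 active = average inhibition above the solvent-only control wells' mean plus 3 SD, cut at about 15% in these data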;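 also: 0% = cells with DMSO only and 100% = cells with inhibitor control FD; inhibitors lower well luminescence so higher value means more inhibition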
TTR act confirm = confirmation of human transthyretin transcription activators | activation, % at 16.7 µM | SHSY5Y TTR promoter Gaussia luciferase, luminescence; 100% = purified Lucia enzyme wells, no cells | shares compounds with TTR transcr act | 1,100 tested, under 10 active;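 active = mean activation above a set limit taken from the earlier primary screen, cut at about 11% in these data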;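 also: 0% = DMSO-treated cells and 100% = recombinant Lucia luciferase without cells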
* hit, by the source's call; ! = a repeat was not active.

SMILES	TTR transcr act	others
c1ccc(Sc2ncnc3c2oc2ccccc23)nc1	18.4*	HuH7 TTR inh=20.1*;TTR act confirm=0.2
CN(Cc1ccco1)c1ncnc2ccc(-c3ccc4c(c3)OCO4)cc12	27.0*!	HuH7 TTR inh=-6.5;TTR act confirm=0.4
COc1ccc(NC(=O)Nc2ccc(O)c3ccccc23)cc1	-0.4
COc1ccc(/C=N/NC(=O)c2ccc[nH]2)cc1	-4.2
CCOC(=O)N1CCN(C(=O)C[C@H]2C[C@@]3(C(=O)OC)C(=C[C@H](C(C)C)O[C@@H]3C3CC3)N(CCc3ccc(OC)c(OC)c3)C2=O)CC1	-1.5
CN(C)CC(=O)c1c(N)n(Cc2ccccc2)c(=O)n(C)c1=O	-0.4
CC(C)NC(=O)N(C)C[C@H]1Oc2cc(Br)ccc2S(=O)(=O)N([C@H](C)CO)C[C@H]1C	0.2
Cc1cc(N2CCN(C(=O)c3ccco3)CC2)n2ncnc2n1	-1.7
Cc1onc(-c2c(Cl)cccc2Cl)c1C(=O)Nc1ccc(C(N)=O)cc1	0.1
O=C(NC1CCCCC1)c1ccc([N+](=O)[O-])cc1	-1.3
c1ccc(CNc2ncnc3c2cnn3-c2ccccc2)cc1	1.2
CC(C)CN(CCCNC(=O)CN1C(=O)COc2ccc(S(=O)(=O)N3CCC(C)CC3)cc21)CC(C)C	-0.4
O=S(=O)(NCc1cc(-c2ccccc2)no1)c1ccc(Cl)cc1	-0.1
CCCCOc1ccc(NC(=O)CN2CCN(CC)CC2)cc1	24.3*	HuH7 TTR inh=-8.8;TTR act confirm=1.1
O=C1CC(c2ccccc2)CC(=O)N1c1ccccc1	1.2
COc1cc(/C(C)=N/NC(=O)Cc2c(C)[nH][nH]c2=O)ccc1O	13.5*	HuH7 TTR inh=-5.0;TTR act confirm=0.1
CCCCCN1C/C=C\C(c2ccc(OC)cc2)N(Cc2ccc(F)cc2)C(=O)C1 (configuration not stated)	2.5
Cc1ccc(C(=O)NCCC(=O)Nc2ccccc2C)cc1	-0.8
O=C(Nc1ccncc1)C1CCN(S(=O)(=O)c2ccc(Cl)c(C(F)(F)F)c2)CC1	0.3
O=P(c1ccccc1)(c1ccccc1)c1cnc2ccccn12	1.8
CCn1cc(S(=O)(=O)N2CCCC2)cn1	14.3*	HuH7 TTR inh=-4.8;TTR act confirm=0.7
COc1ccc(C(=O)C2CCCN(C3Cc4ccccc4C3)C2)c(OC)c1 (configuration not stated)	-0.1
S=C(Nc1cccc(Cl)c1)OCCN1CCCC12CCC(c1ccccc1)CC2 (configuration not stated)	-0.4
COc1ccc(NC(=O)CSc2nc(N)c(NC(=O)c3ccccc3F)c(=O)[nH]2)cc1	-1.2
COCC(=O)Nc1cc(OC)c(Cl)cc1OC	-1.6
SMILES	TTR transcr act	others
Clc1ccc(C2Nc3cccc4cccc(c34)N2)cc1Cl	9.8*	HuH7 TTR inh=5.1;TTR act confirm=-0.6
CC1CN(S(=O)(=O)c2cccc(C(=O)OC(C)C(=O)NC3CCCCC3C)c2)CC(C)O1 (configuration not stated)	-0.3
CC(C)n1c(O)c(N=NC(=O)CNC(=O)CCc2ccccc2)c2ccccc21	2.1
c1ccc(Cn2ccc3ccc(-c4ccc5ccn(Cc6cccc(-c7ccsc7)c6)c5c4)cc32)cc1	0.1
CN(C(=O)[C@@H]1CC=C[C@@H]2CCN(C3CCCCC3)C(=O)[C@@H]21)c1ccccc1	2.2
O=c1c2ccccc2oc2ccc(NCCCn3ccnc3)cc12	0.6
COc1ccc(C(=O)NC2CCCc3c2cnn3-c2ccccc2F)o1 (configuration not stated)	2.1
COC(=O)[C@]12C[C@H](CC(=O)N3CCOCC3)C(=O)N(Cc3ccc(Cl)cc3Cl)C1=C[C@H](C(C)(C)C)O[C@@H]2C	-0.6
COc1ccc(/C=N/NC(=O)COc2cccc3cccnc23)cc1OC	-0.9
CCCC[C@H](C(=O)N(CC)c1ccccc1)[C@@H](O)c1ccc(C(C)=O)cc1	0.8
COC(=O)[C@]12C[C@H](CC(=O)N3CCC(c4ccccc4)CC3)C(=O)N(Cc3cccc4ccccc34)C1=C[C@H](C(C)C)O[C@@H]2C1CC1	-1.1
O=C(c1ccccc1)c1cccn1CC(=O)N1CCCCCC1	10.4*	HuH7 TTR inh=-10.7;TTR act confirm=0.4
COc1ccc(S(=O)(=O)N(C)C[C@@H]2Oc3ccc(NS(C)(=O)=O)cc3C(=O)N([C@@H](C)CO)C[C@H]2C)cc1	-0.7
O=C(Nc1ccc(F)c(C(F)(F)F)c1)Nc1nnc(-c2ccncc2)s1	-0.6
COc1cc(Cn2cc([C@]34C[C@H]5C(=O)N(C)CC(=O)N5[C@H]3N(S(=O)(=O)c3ccccc3)c3ccccc34)c3ccccc32)cc(OC)c1	-1.0
CCCN=C1N(CC)C[C@@H]2[C@@H]3C(=O)N(Cc4ccccc4)C(=O)[C@@H]3[C@](C)(C(=O)OC)N12	0.4
S=c1[nH]nc(COc2ccc(Cl)cc2Cl)n1-c1ccccc1	0.6
COc1cc(S(=O)(=O)NC2CCCCC2C)ccc1Cl (configuration not stated)	3.3
COc1ccc(C)c(NC(=O)[C@@H]2CCCN2S(=O)(=O)c2cccc3cccnc23)c1	-0.2
COc1ccc(N2C(=O)NC(NS(=O)(=O)c3ccc(NC(C)=O)cc3)(C(F)(F)F)C2=O)cc1 (configuration not stated)	-0.4
